Experimental data taken from PubChem BioAssay.
Calls of active or inactive are those of the source.

Key:
[1] = binders of probe aFSTL3 on microarray, primary screen, stem cell growth factor project, biochemical, small-molecule microarray, fluorescence 635/667 (AID 1064); conditions: higher = more signal;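 note: measures binding of the biotinylated anti-FSTL3 antibody to printed compounds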
[2] = binders from COS7 lysate, DM2A8 probe, primary screen, torsin A project, cell lysate, small-molecule microarray, fluorescence 635/667 (AID 1065); conditions: higher = more signal, COS7 lysate expressing mutant human TOR1A
[3] = binders of probe aFGF2 on microarray, primary screen, stem cell growth factor project, biochemical, small-molecule microarray, fluorescence 635/667 (AID 1067); conditions: higher = more signal;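 note: measures binding of biotinylated aFGF2 protein to printed compounds on slides; z-score merges feature fluorescence and signal-to-noise across triplicate slides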
[4] = binders of probe aFGF10 on microarray, primary screen, stem cell growth factor project, biochemical, small-molecule microarray, fluorescence 635/667 (AID 1071); conditions: higher = more signal;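 note: score merges 667 nm spot intensity and signal to noise from triplicate slides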
[5] = target: Neurogenic locus notch homolog protein 2 (Homo sapiens) (UniProt Q04721); test: Notch2 binders on small-molecule microarrays, primary screen, biochemical, small-molecule microarray, 635 nm fluorescence, stem cell growth factors (AID 1073); conditions: Notch2 binding, higher = more signal
Sequence of Neurogenic locus notch homolog protein 2 (Homo sapiens) (Q04721 whole entry, looked up, canonical isoform): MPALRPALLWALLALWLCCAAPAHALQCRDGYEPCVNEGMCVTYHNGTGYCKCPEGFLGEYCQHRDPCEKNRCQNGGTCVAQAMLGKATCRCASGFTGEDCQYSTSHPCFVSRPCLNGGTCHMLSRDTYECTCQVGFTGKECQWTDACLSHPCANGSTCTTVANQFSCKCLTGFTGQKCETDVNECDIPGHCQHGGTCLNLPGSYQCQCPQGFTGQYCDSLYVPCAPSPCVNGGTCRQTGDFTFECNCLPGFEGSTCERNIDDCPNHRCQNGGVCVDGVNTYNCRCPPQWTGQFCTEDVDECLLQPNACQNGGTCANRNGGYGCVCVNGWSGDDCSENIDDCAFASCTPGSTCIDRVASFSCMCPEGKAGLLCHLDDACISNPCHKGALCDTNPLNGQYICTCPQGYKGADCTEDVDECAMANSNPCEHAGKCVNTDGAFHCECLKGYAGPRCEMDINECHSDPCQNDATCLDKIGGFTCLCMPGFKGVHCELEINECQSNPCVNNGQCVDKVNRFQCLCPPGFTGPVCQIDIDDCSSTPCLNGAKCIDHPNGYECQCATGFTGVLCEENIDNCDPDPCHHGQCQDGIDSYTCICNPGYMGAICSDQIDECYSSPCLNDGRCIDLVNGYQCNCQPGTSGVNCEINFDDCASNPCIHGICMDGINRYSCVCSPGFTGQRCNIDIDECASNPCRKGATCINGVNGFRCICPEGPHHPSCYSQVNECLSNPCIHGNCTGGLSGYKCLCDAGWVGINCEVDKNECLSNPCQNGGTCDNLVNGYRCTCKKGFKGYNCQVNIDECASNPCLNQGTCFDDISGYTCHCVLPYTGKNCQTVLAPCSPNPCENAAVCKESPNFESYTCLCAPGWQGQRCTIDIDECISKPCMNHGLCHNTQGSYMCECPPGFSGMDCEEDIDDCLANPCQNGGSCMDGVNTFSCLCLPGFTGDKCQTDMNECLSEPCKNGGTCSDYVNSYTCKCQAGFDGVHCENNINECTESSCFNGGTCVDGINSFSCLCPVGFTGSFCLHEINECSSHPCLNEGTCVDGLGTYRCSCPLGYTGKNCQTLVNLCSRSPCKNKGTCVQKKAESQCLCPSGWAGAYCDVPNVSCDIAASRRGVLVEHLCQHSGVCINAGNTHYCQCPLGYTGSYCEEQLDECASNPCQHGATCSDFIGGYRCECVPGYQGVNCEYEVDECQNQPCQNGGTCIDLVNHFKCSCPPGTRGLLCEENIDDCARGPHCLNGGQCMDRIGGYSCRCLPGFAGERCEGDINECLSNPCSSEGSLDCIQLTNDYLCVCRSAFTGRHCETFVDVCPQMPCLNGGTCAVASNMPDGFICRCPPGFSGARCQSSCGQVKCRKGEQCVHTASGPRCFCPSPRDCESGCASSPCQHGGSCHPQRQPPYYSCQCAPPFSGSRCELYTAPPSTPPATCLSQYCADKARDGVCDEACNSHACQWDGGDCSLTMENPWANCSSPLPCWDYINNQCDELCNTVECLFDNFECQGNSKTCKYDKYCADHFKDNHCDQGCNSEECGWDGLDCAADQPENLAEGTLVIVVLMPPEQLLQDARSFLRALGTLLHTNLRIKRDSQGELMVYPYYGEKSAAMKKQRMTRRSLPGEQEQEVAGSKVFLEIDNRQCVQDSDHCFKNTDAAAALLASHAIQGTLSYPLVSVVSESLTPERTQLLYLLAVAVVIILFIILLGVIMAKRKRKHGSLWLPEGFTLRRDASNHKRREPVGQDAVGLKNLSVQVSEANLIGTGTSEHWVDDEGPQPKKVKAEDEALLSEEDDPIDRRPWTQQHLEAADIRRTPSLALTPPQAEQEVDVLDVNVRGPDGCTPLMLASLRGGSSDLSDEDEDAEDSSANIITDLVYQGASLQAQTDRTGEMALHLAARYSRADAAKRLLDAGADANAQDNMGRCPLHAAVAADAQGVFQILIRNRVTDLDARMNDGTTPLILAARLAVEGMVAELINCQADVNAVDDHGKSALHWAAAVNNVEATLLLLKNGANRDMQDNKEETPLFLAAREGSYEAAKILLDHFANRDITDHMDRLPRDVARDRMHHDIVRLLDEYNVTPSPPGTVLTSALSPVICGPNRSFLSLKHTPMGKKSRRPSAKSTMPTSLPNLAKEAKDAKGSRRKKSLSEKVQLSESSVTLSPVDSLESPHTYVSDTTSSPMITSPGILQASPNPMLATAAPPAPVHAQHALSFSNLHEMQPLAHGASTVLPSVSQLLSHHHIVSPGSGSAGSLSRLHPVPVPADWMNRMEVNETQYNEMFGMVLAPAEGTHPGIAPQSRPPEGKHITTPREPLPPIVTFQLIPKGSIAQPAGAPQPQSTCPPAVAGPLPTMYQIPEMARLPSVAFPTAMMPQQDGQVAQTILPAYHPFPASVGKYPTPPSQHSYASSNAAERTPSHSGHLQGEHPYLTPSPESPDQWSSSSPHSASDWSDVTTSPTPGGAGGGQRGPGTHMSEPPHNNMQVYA

[6] = target: Pro-neuregulin-1, membrane-bound isoform (Homo sapiens) (UniProt Q02297); test: NRG1 binders on small-molecule microarrays, primary screen, psychiatric disease protein project, biochemical, small-molecule microarray, fluorescence 635/667 (AID 1075); conditions: NRG1 binding, 635 nm fluorescence, higher = more signal;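 note: score combines 667 nm spot fluorescence with signal to noise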
Sequence of Pro-neuregulin-1, membrane-bound isoform (Homo sapiens) (Q02297 whole entry, looked up, the tested form may be a part, canonical isoform): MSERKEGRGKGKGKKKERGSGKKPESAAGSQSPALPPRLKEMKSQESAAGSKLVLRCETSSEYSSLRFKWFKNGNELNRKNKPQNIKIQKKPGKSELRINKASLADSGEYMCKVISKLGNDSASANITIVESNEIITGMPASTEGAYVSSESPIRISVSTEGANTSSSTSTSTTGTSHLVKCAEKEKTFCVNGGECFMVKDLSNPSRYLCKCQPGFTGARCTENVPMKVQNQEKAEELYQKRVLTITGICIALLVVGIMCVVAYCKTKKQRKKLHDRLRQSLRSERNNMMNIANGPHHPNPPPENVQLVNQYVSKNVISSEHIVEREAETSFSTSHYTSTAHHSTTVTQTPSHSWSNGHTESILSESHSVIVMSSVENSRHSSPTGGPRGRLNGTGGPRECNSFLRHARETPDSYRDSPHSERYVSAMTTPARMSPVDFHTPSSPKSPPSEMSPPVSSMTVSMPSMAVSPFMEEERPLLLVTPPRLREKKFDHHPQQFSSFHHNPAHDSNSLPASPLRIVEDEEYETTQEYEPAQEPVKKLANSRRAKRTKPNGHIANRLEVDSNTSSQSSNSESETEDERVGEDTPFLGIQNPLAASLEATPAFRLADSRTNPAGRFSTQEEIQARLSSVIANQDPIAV

[7] = test system: Neuregulin-1 EGF-like domain; test: binders of neuregulin-1 EGF-like domain, primary screen, biochemical, small-molecule microarray, 635 nm fluorescence (AID 1081); conditions: small-molecule microarray binding, higher = more signal;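 note: binding of the protein to compounds printed on small-molecule microarray slides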
[8] = FRG1 promoter luciferase signal modulators, primary screen, FRG1 inhibition for FSHD, cell-based, C2C12 myotubes, firefly/Renilla luciferase, luminescence (AID 1084); conditions: higher = more signal, called active from +8 up or from −8 down
[9] = binders of probe aFST on microarray, primary screen, stem cell growth factor project, biochemical, small-molecule microarray, fluorescence 635/667 (AID 1086); conditions: higher = more signal;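 note: score merges 667 nm fluorescence with signal-to-noise of each printed compound spot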
[10] = binders of probe aHhip on microarray, primary screen, stem cell growth factor project, biochemical, small-molecule microarray, fluorescence 635/667 (AID 1087); conditions: higher = more signal;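 note: score merges spot fluorescence at 667nm with spot signal to noise ratio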
[11] = test system: PRMT1 (protein arginine N-methyltransferase 1); test: PRMT1 binders on small-molecule microarrays, primary screen, biochemical, small-molecule microarray, 635 nm fluorescence (AID 1088); conditions: small-molecule microarray binding, higher = more signal;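 note: binding of Prmt1 protein to compounds spotted on small-molecule microarray slides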
[12] = yeast growth modulation, basal conditions, primary screen, YJM789 clinical isolate, OD600, 24 h (AID 1089);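 note: growth of clinical yeast isolate S. cerevisiae YJM 789 seeded 1000 cells per well; test concentration not given here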; conditions: S. cerevisiae YJM789 growth, higher = more signal, called active from +8 up or from −8 down
[13] = fission yeast growth modulation, primary screen, strain 972, OD600, 24 h, no modulator (AID 1090);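 note: basal condition with compound alone and no growth modifier present; test concentration not given here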; conditions: S. pombe 972 growth, higher = more signal, called active from +8 up or from −8 down
[14] = S. cerevisiae growth modulation with rapamycin, primary screen, strain BY4716, OD600, 96 h (AID 1091); conditions: higher = more signal, called active from +8 up or from −8 down; note: test concentration not given here
[15] = target: Torsin-1A-interacting protein 2 (Homo sapiens) (UniProt Q8NFQ8); test: LULL1 binders on small-molecule microarray, primary screen, cell lysate, human LULL1 lysate, 635/667 nm fluorescence (AID 1092); conditions: hLULL1 lysate binding, 635 nm fluorescence, higher = more signal;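 note: probe is lysate of COS7 cells overexpressing human LULL1; score merges per-feature 667 nm fluorescence with signal-to-noise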
Sequence of Torsin-1A-interacting protein 2 (Homo sapiens) (Q8NFQ8 whole entry, looked up): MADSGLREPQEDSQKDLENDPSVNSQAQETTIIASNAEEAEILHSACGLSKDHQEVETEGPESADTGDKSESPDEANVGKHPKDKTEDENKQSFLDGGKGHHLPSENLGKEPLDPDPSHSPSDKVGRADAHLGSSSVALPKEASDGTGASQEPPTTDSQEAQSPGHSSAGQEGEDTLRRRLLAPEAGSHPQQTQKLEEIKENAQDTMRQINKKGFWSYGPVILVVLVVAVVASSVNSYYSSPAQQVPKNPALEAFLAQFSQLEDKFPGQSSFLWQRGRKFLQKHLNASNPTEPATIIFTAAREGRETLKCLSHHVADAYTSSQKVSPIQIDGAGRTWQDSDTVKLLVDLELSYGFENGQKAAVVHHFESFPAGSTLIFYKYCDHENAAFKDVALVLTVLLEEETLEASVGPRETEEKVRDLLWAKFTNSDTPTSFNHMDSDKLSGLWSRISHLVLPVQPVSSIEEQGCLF

[16] = E. coli growth modulation, two-sided OD650, primary screen, E. coli filamentation project, strain DRC41, 24 h (AID 1093); conditions: OD650, 24 h, higher = more signal, called active from +8 up or from −8 down;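 note: MC1000 strain lacking acrAB efflux and sulA so SOS filamentation is blocked; test concentration not given here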
[17] = small-molecule microarray binders of probe aLefty2, primary screen, biochemical, biotinylated probe, 635/667 nm fluorescence (AID 1094); conditions: higher = more signal;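 note: score merges spot fluorescence near 667 nm with spot signal-to-noise ratio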
[18] = test system: Noggin (protein binding on small-molecule microarray); test: Noggin binders on small-molecule microarray, primary screen, biochemical, 635/667 nm fluorescence (AID 1095); conditions: 635 nm fluorescence, higher = more signal;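 note: score merges 667 nm feature fluorescence with signal to noise over triplicate slides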
[19] = target: Neurogenic locus notch homolog protein 3 (Homo sapiens) (UniProt Q9UM47); test: NOTCH3 binders on small-molecule microarray, primary screen, biochemical, 635/667 nm fluorescence (AID 1096); conditions: NOTCH3 binding, 635 nm fluorescence, higher = more signal
[20] = small-molecule microarray binders of probe aEGFR, primary screen, biochemical, biotinylated probe, 635/667 nm fluorescence (AID 1097); conditions: higher = more signal;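 note: probe is a biotinylated anti-EGFR antibody binding compounds printed on slides; score combines fluorescence near 667 nm and signal to noise of each spot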

| Structure (SMILES) | composite z-score [1] | composite z-score [2] | composite z-score [3] | composite z-score [4] | composite z-score [5] | composite z-score [6] | composite z-score [7] | z-score [8] | composite z-score [9] | composite z-score [10] | composite z-score [11] | z-score [12] | z-score [13] | z-score [14] | composite z-score [15] | z-score [16] | composite z-score [17] | composite z-score [18] | composite z-score [19] | composite z-score [20] |
| --- | --- | --- | --- | --- | --- | --- | --- | --- | --- | --- | --- | --- | --- | --- | --- | --- | --- | --- | --- | --- |
| COC(=O)C(CC#Cc1ccc2c(c1)[C@]1(C(=O)N2)[C@H](C(=O)O)[C@H]2C(=O)O[C@H](c3ccccc3)[C@H](c3ccccc3)N2[C@@H]1c1ccccc1OCCO)C(=O)OC | 0.232 | 0.63 | 0.0762 | 1.12 | 0.866 | 1.27 | 1.21 | 0.483 (inactive) | 0.451 | 0.275 | 1.54 | 1.93 (inactive) | 0.324 (inactive) | -1.17 (inactive) | 3.04 | -0.972 (inactive) | 0.396 | 1.27 | 1.15 | 0.103 |
| O=C1O[C@H](c2ccccc2)[C@H](c2ccccc2)N2[C@H]1[C@@H](C(=O)O)[C@]1(C(=O)Nc3ccccc31)[C@H]2c1ccc(O)cc1 | 1.17 | -0.122 | -0.113 | 0.338 | -0.844 | 1.85 | 0.771 | 1.28 (inactive) | -0.388 | -0.24 | 0.548 | 1.34 (inactive) | 0.278 (inactive) | 0.3 (inactive) | 1.87 | -0.423 (inactive) | -0.166 | -0.317 | -0.188 | -0.257 |
| COc1c(C)cc(-c2cc3c(c(Cc4ccccc4)n2)[Si](C(C)C)(C(C)C)OC3)cc1C | -0.148 | 0.0413 | -0.0448 | -0.108 | 0.64 | -0.0762 | -0.588 | 0.184 (inactive) | 0.335 | -0.0994 | -0.13 | 0.784 (inactive) | 0.567 (inactive) | 1.04 (inactive) | 0.323 | -0.733 (inactive) | -0.157 | 0.529 | 0.598 | -0.0509 |
| COC(=O)[C@@]1(Cc2ccccc2)[C@H]2c3cc(C(=O)N4CCCC4)[nH]c3C[C@H]2CN1C(=O)c1ccccc1 | 0.718 | 0.065 | 0.134 | -0.0267 | 1.13 | 1.29 | 0.664 | 0.535 (inactive) | 0.623 | -0.133 | -1.74 | -0.202 (inactive) | 1.02 (inactive) | 0.0237 (inactive) | 3.51 | -0.156 (inactive) | 0.134 | -0.463 | -0.0434 | -0.122 |
| CC[C@@H]1[C@H]2C3C(=O)N(CC)C(=O)C3CC(=O)[C@H]2[C@H](c2ccc(C)cc2)N1S(=O)(=O)c1ccc(C)cc1 (stereo not given in full) | -0.0209 | 0.172 | -0.0878 | 0.457 | 1.44 | 0.519 | 0.57 | -0.319 (inactive) | 0.84 | -0.0296 | 1.09 | 0.0287 (inactive) | 1.15 (inactive) | 1.6 (inactive) | 2.75 | -0.243 (inactive) | -0.203 | 0.712 | 1.12 | -0.0353 |
